According to PubChem BioAssay:
Results filed as inconclusive are left out. The source made the active and inactive calls.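 How the source made its calls, unless noted: active means normalized viability below 100% at a tested concentration; inactive means the rest.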

Key:
[1] = sensitizers of A549 cells to miR-34 induction, primary screen, imaging, A549 dox-inducible miR-34, nuclei and caspase counts (AID 1347080;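 active means compounds whose cell count with miR-34 switched on is under 0.7 times the count with it off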); conditions: A549 miR-34 inducible, Hoechst nuclei count, 48 h
[2] = growth inhibition of DIPG glioma cells, dose response, cell-based, SU-DIPG-IV, MIPE4.0, CellTiter-Glo, qHTS (AID 1347063; cut-off not given, nearly all actives have AC50 up to about 30 µM;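 further: compound exposure lasted 48 hours before the viability readout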); conditions: SU-DIPG-IV viability, CellTiter-Glo ATP luminescence
[3] = JHH-DIPG-1 glioma cell viability, MIPE5.0 library, CellTiter-Glo luminescence, qHTS (AID 1347067; cut-off not given, nearly all actives have AC50 up to about 26 µM;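 further: cells exposed to compound for 48 hours before readout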); conditions: JHH-DIPG-1 glioma viability, CellTiter-Glo ATP luminescence
[4] = SU-DIPG-XXV glioma cell viability, MIPE5.0 library, qHTS (AID 1347068; cut-off not given, nearly all actives have IC50 up to about 30 µM)
[5] = survival rescue of mitochondrial mutant cells in low glucose, primary screen, MELAS cybrids, Rieske KO mouse fibroblasts, CellTiter-Glo (AID 1508586;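 active means mean z-score across replicates of 1.96 or higher in either the MELAS or the Rieske mutant cell line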;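 further: z relative to plate mean and SD of compound and empty wells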)
[6] = ovarian cancer cell viability with rucaparib, profiling panel, oncology-focused library, rucaparib conditional (AID 1508598); conditions: patient-derived ovarian cancer cells, CellTiter-Glo viability, 144 h, stronger effect = lower value
[7] = growth inhibition of DIPG glioma cells, dose response, cell-based, SU-DIPG-XIII, MIPE5.0, CellTiter-Glo, qHTS (AID 1347064; cut-off not given, nearly all actives have AC50 up to about 23 µM); conditions: SU-DIPG-XIII viability, CellTiter-Glo ATP luminescence
[8] = viability loss in pontine glioma line – cell-based, SU-DIPG-XXV, MIPE5.0, CellTiter-Glo, qHTS, dose response (AID 1347065; cut-off not given, nearly all actives have AC50 up to about 26 µM;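 further: cells exposed to compound for 48 hours before ATP readout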); conditions: CellTiter-Glo ATP luminescence
[9] = SU-DIPG-VI glioma cell viability, MIPE4.0 library, CellTiter-Glo luminescence, qHTS (AID 1347066; cut-off not given, nearly all actives have AC50 up to about 30 µM;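 further: cells exposed to compound for 48 hours before readout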); conditions: CellTiter-Glo ATP luminescence
[10] = stronger effect = lower value, cell number ratio, induced over uninduced
[11] = measured here: relative caspase fold change +Dox/-Dox
[12] = measured here: total cells with miR-34 induction, stronger effect = lower value
[13] = measured here: total cells without miR-34 induction
[14] = MELAS cybrid survival, CellTiter-Glo 48 h, stronger effect = higher value
[15] = Rieske KO mouse fibroblast survival, CellTiter-Glo 72 h

CCCCC/C=C\C/C=C\C/C=C\C/C=C\CCCC(=O)Nc1ccc([N+](=O)[O-])cc1
fold change [1, 10]: 1.04 (inactive)
fold change [1, 11]: 1.21
cell count [1, 12]: 5860
cell count [1, 13]: 5630

CCCCCC(=O)N[C@H]1CCOC1=O
fold change [1, 10]: 0.883 (inactive)
fold change [1, 11]: 0.721
cell count [1, 12]: 5400
cell count [1, 13]: 6120

O=S(=O)(CC1CS1)c1ccc(Oc2ccccc2)cc1 (centres undefined)
AC50 [2]: 20.9 µM (active)
AC50 [3]: 23.5 µM (active)
outcome [4]: inactive
fold change [1, 10]: 0.961 (inactive)
fold change [1, 11]: 0.577
cell count [1, 12]: 8270
cell count [1, 13]: 8600
z-score [5, 14]: -0.354 (inactive)
z-score [5, 15]: -1.56
viability ([6]; at 0.000305 µM, OCI-C5x cells, with rucaparib 10 µM, 100% = cells with rucaparib alone): 114% (inactive)
viability ([6]; at 0.000305 µM, OCI-C5x cells, without rucaparib): 110% (inactive)
viability ([6]; at 0.000305 µM, OCI-P5x cells, with rucaparib 20 µM, 100% = cells with rucaparib alone): 95.3% (active)
viability ([6]; at 0.000305 µM, OCI-P5x cells, without rucaparib): 95.4% (active)
viability ([6]; at 0.00122 µM, OCI-C5x cells, with rucaparib 10 µM, 100% = cells with rucaparib alone): 112% (inactive)
viability ([6]; at 0.00122 µM, OCI-C5x cells, without rucaparib): 111% (inactive)
viability ([6]; at 0.00122 µM, OCI-P5x cells, with rucaparib 20 µM, 100% = cells with rucaparib alone): 98.5% (active)
viability ([6]; at 0.00122 µM, OCI-P5x cells, without rucaparib): 92.4% (active)
viability ([6]; at 0.00488 µM, OCI-C5x cells, with rucaparib 10 µM, 100% = cells with rucaparib alone): 121% (inactive)
viability ([6]; at 0.00488 µM, OCI-C5x cells, without rucaparib): 102% (inactive)
viability ([6]; at 0.00488 µM, OCI-P5x cells, with rucaparib 20 µM, 100% = cells with rucaparib alone): 89.9% (active)
viability ([6]; at 0.00488 µM, OCI-P5x cells, without rucaparib): 97.6% (active)
viability ([6]; at 0.0195 µM, OCI-C5x cells, with rucaparib 10 µM, 100% = cells with rucaparib alone): 122% (inactive)
viability ([6]; at 0.0195 µM, OCI-C5x cells, without rucaparib): 112% (inactive)
viability ([6]; at 0.0195 µM, OCI-P5x cells, with rucaparib 20 µM, 100% = cells with rucaparib alone): 91% (active)
viability ([6]; at 0.0195 µM, OCI-P5x cells, without rucaparib): 94.3% (active)
viability ([6]; at 0.0781 µM, OCI-C5x cells, with rucaparib 10 µM, 100% = cells with rucaparib alone): 121% (inactive)
viability ([6]; at 0.0781 µM, OCI-C5x cells, without rucaparib): 102% (inactive)
viability ([6]; at 0.0781 µM, OCI-P5x cells, with rucaparib 20 µM, 100% = cells with rucaparib alone): 85.3% (active)
viability ([6]; at 0.0781 µM, OCI-P5x cells, without rucaparib): 91.2% (active)
viability ([6]; at 0.313 µM, OCI-C5x cells, with rucaparib 10 µM, 100% = cells with rucaparib alone): 120% (inactive)
viability ([6]; at 0.313 µM, OCI-C5x cells, without rucaparib): 101% (inactive)
viability ([6]; at 0.313 µM, OCI-P5x cells, with rucaparib 20 µM, 100% = cells with rucaparib alone): 84.7% (active)
viability ([6]; at 0.313 µM, OCI-P5x cells, without rucaparib): 93.5% (active)
viability ([6]; at 1.25 µM, OCI-C5x cells, with rucaparib 10 µM, 100% = cells with rucaparib alone): 117% (inactive)
viability ([6]; at 1.25 µM, OCI-C5x cells, without rucaparib): 111% (inactive)
viability ([6]; at 1.25 µM, OCI-P5x cells, with rucaparib 20 µM, 100% = cells with rucaparib alone): 79% (active)
viability ([6]; at 1.25 µM, OCI-P5x cells, without rucaparib): 82.1% (active)
viability ([6]; at 5 µM, OCI-C5x cells, with rucaparib 10 µM, 100% = cells with rucaparib alone): 108% (inactive)
viability ([6]; at 5 µM, OCI-C5x cells, without rucaparib): 110% (inactive)
viability ([6]; at 5 µM, OCI-P5x cells, with rucaparib 20 µM, 100% = cells with rucaparib alone): 80.3% (active)
viability ([6]; at 5 µM, OCI-P5x cells, without rucaparib): 81.4% (active)

C=C(C)[C@@H]1CCC(C)=C[C@H]1c1c(OC)cc(CCCCC)cc1OC
fold change [1, 10]: 0.935 (inactive)
fold change [1, 11]: 1.03
cell count [1, 12]: 5760
cell count [1, 13]: 6160

CC1(C)C(=O)N(c2ccc(C#N)c(C(F)(F)F)c2)C(=S)N1Cc1ccc(-c2cn[nH]n2)cc1
outcome [4]: inactive

CCCCCCCCCC(=O)OC[C@H](COP(=O)([O-])OCC[N+](C)(C)C)OC(=O)CCCCCCCCC
fold change [1, 10]: 0.907 (inactive)
fold change [1, 11]: 0.797
cell count [1, 12]: 5320
cell count [1, 13]: 5860

Cc1sc2c(c1C)C(c1ccc(Cl)cc1)=NC(CC(N)=O)c1nnc(C)n1-2 (centres undefined)
outcome [3]: inactive
outcome [4]: inactive
fold change [1, 10]: 0.978 (inactive)
fold change [1, 11]: 0.427
cell count [1, 12]: 5420
cell count [1, 13]: 5540
z-score [5, 14]: 0.425 (inactive)
z-score [5, 15]: -3.88

CCCCC/C=C\C/C=C\C/C=C\C/C=C\CCCC(=O)NC
fold change [1, 10]: 0.953 (inactive)
fold change [1, 11]: 2.18
cell count [1, 12]: 5880
cell count [1, 13]: 6170

C=C(C)[C@@H]1CCC(C)=C[C@H]1c1c(C)cc(O)cc1O
fold change [1, 10]: 0.943 (inactive)
fold change [1, 11]: 0.916
cell count [1, 12]: 5200
cell count [1, 13]: 5510

C=CCO/N=C(/C[C@H]1O[C@@H]2O[C@]3(C)CC[C@H]4[C@H](C)CC[C@@H]([C@H]1C)[C@@]24OO3)[C@H]1O[C@@H]2O[C@]3(C)CC[C@H]4[C@H](C)CC[C@@H]([C@H]1C)[C@@]24OO3
AC50 [2]: 0.209 µM (active)

CCCCCCC(=O)O[C@H]1CC[C@H]2[C@@H]3C=CC4=CC(=O)CC[C@]4(C)[C@H]3CC[C@]12C
fold change ([1]; stronger effect = lower value): 0.948 (inactive)
fold change [1, 11]: 0.362
cell count [1, 12]: 5660
cell count [1, 13]: 5970

CC(=O)N1N=C(c2ccc(N)cc2)c2cc3c(cc2C[C@H]1C)OCO3
outcome [7]: inactive
outcome [8]: inactive
outcome [3]: inactive
outcome [4]: inactive

C[C@H]1[C@@H](C(=O)C[C@H]2O[C@@H]3O[C@]4(C)CC[C@H]5[C@H](C)CC[C@@H]([C@H]2C)[C@@]35OO4)O[C@@H]2O[C@]3(C)CC[C@H]4[C@H](C)CC[C@@H]1[C@@]24OO3
outcome [9]: inactive

C/C1=C/C(=O)O[C@@H]2C[C@@H](CC[C@H](C)/C=C\CC1)O[C@@](O)([C@@H]1CSC(=O)N1)C2
fold change ([1]; stronger effect = lower value): 1.2 (inactive)
fold change [1, 11]: 0.63
cell count [1, 12]: 1070
cell count [1, 13]: 888

CN=C(NS(=O)(=O)c1ccc(Cl)cc1)N1C[C@@H](c2ccccc2)C(c2ccc(Cl)cc2)=N1
fold change [1, 10]: 0.663 (active)
fold change [1, 11]: 0.468
cell count [1, 12]: 3940
cell count [1, 13]: 5940

CCCCCCC(=O)O[C@H]1CC[C@H]2[C@@H]3C[C@@H](O)C4=CC(=O)CC[C@]4(C)[C@H]3CC[C@]12C
fold change ([1]; stronger effect = lower value): 0.966 (inactive)
fold change [1, 11]: 0.446
cell count [1, 12]: 5500
cell count [1, 13]: 5700

CCCCC/C=C\C/C=C\C/C=C\C/C=C\CCCC(=O)NC[C@H](C)O
fold change [1, 10]: 0.983 (inactive)
fold change [1, 11]: 1.04
cell count [1, 12]: 6010
cell count [1, 13]: 6110

C[C@@H]1CC([C@H](O)CC2CC(=O)NC(=O)C2)C(=O)[C@@H](C)C1 (some centres undefined)
fold change ([1]; stronger effect = lower value): 1.01 (inactive)
fold change [1, 11]: 1.96
cell count [1, 12]: 1800
cell count [1, 13]: 1780
